In PubChem BioAssay (Tox21):
Values without a mark were called inactive. Records with an inconclusive call do not appear. Entries that show only a call come without a potency. Activity calls are given as the source filed them. Calls come from the whole dose curve.

Columns and labels:
[1] = molecular target: Acetylcholinesterase (Homo sapiens) (UniProt P22303); assay: Acetylcholinesterase (AChE) small molecule antagonists: colormetric cell-based qHTS assay (AID 1347395); note: nearly all actives have a fitted effect of over 30% in size; note: potency is the fitted concentration of half-maximal effect
Sequence of Acetylcholinesterase (Homo sapiens) (P22303 whole entry, looked up): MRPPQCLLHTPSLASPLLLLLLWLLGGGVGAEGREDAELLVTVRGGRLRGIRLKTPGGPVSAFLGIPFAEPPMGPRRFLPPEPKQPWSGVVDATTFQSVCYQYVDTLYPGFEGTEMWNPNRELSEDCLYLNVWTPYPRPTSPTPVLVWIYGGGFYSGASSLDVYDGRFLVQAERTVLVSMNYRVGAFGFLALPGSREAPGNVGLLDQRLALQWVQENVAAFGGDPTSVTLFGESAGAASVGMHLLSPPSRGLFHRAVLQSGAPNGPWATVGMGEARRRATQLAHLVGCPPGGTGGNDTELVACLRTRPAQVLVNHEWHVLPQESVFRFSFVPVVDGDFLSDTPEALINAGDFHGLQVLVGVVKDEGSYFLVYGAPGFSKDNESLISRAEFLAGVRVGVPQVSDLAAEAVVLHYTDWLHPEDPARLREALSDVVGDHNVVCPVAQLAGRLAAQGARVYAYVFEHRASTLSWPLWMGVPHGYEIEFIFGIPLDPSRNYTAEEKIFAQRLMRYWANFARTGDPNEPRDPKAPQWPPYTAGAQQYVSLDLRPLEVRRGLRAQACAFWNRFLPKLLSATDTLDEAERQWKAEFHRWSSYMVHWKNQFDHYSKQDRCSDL
Summary of the method: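 Neuroblastoma line SH-SY5Y supplied the enzyme; cells were preincubated with compound for 30 min at 37 C and 5% CO2. Acetylthiocholine with DTNB was then added for 90 min at 37 C, and thiocholine was measured by colour.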

[2] = molecular target: Acetylcholinesterase (Homo sapiens) (UniProt P22303); assay: Acetylcholinesterase (AChE) small molecule antagonists: enzyme-based qHTS assay (AID 1347397); settings: Potency: AChE enzyme activity inhibition; outcome: AChE enzyme activity inhibition; note: nearly all actives have a fitted effect of over 55% in size; note: potency is the fitted concentration of half-maximal effect
Summary of the method: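 Enzyme inhibition was scored from DTNB-detected thiocholine formed by recombinant human AChE acting on acetylthiocholine. The 30 min compound preincubation and 10 min substrate reaction were both run at room temperature, with DMSO as vehicle control.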

[3] = molecular target: Acetylcholinesterase (Homo sapiens) (UniProt P22303); assay: Acetylcholinesterase (AChE) small molecule antagonists: fluorescence cell-based qHTS assay (AID 1347398); settings: Potency: AChE activity; outcome: AChE activity; note: nearly all actives have a fitted effect of over 50% in size; note: potency is the fitted concentration of half-maximal effect
Summary of the method: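 Endogenous acetylcholinesterase of SH-SY5Y neuroblastoma cells is measured in situ. After overnight attachment and 30 min compound exposure, cells receive acetylthiocholine and Thiolite Green; fluorescence is read after 40 min at room temperature.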

[4] = molecular target: Acetylcholinesterase (Homo sapiens) (UniProt P22303); assay: Acetylcholinesterase (AChE) small molecule antagonists: enzyme-based qHTS assay with human liver microsomes (AID 1347399); settings: Potency: qHTS inhibition; outcome: qHTS inhibition; note: nearly all actives have a fitted effect of over 60% in size
Summary of the method: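 Recombinant human AChE (50 mU/mL in the enzyme mix) and human liver microsomes (0.25 mg/mL final) were preincubated with compound and NADPH (0.25 mg/mL final) for 30 min at 37 C. Acetylthiocholine/DTNB was then added; thiocholine was read colorimetrically after 10 min at room temperature.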

SMILES | Potency [1] | Potency [2] | Potency [3] | Potency [4] | activity, negative = inhibition [1] | activity change, negative = inhibition [2] | activity change, negative = inhibition [3] | activity change, negative = inhibition [4]
CC(C)(CCl)c1ccccc1 | inactive | inactive | inactive | inactive | – | – | – | –
O=C(CCCCCCC(=O)Nc1ccccc1)NO | inactive | inactive | inactive | inactive | – | – | – | –
Cc1ccc2c(c1[N+](=O)[O-])C(=O)c1ccccc1C2=O | 781 nM (active) | 1390 nM (active) | 392 nM (active) | inactive | – | – | – | –
COC(=O)C(C)=O | inactive | inactive | inactive | inactive | – | – | – | –
O=S(=O)(O)c1ccc2c(N=Nc3ccc(S(=O)(=O)O)c4ccccc34)c(O)c(S(=O)(=O)O)cc2c1 | – | – | – | – | -0.661% [at 10.5 µM] | 1.09% [at 10.5 µM] | 5.15% [at 10.5 µM] | 1.78% [at 10.5 µM]
CCN(CC)CCOC(=O)C1(c2ccccc2)CCCC1 | inactive | inactive | inactive | inactive | – | – | – | –
CCOC(=S)SSC(=S)OCC | inactive | inactive | inactive | inactive | – | – | – | –
CCC(C)C(=O)OCCc1ccccc1 (stereo unspecified) | inactive | inactive | inactive | inactive | – | – | – | –
O=C1CCC(=O)N1Cl | inactive | inactive | inactive | inactive | – | – | – | –
CCCCOc1ccc(N)cc1 | inactive | inactive | inactive | inactive | – | – | – | –
CCc1cccc(C)c1 | inactive | inactive | inactive | inactive | – | – | – | –
CCCC(CC)CCCCCCCN (stereo unspecified) | inactive | inactive | inactive | inactive | – | – | – | –
CCc1cccc(C)c1N(C(=O)C(=O)O)C(C)COC (stereo unspecified) | inactive | inactive | inactive | inactive | – | – | – | –
COCCOC(=O)C1=C(C)NC(C)=C(C(=O)OC/C=C/c2ccccc2)C1c1cccc([N+](=O)[O-])c1 (stereo unspecified) | inactive | inactive | inactive | inactive | – | – | – | –
O=[N+]([O-])c1ccc(Cl)cc1Cl | inactive | inactive | inactive | inactive | – | – | – | –
C=CC(OCC)OCC | inactive | inactive | inactive | inactive | – | – | – | –
COC(=O)C1CC(=O)C(C(=O)OC)CC1=O (stereo unspecified) | – | – | – | – | 2.2% [at 10.5 µM] | 0.472% [at 10.5 µM] | 1.15% [at 10.5 µM] | -0.962% [at 10.5 µM]

SMILES | Potency [1] | Potency [2] | Potency [3] | Potency [4] | activity, negative = inhibition [1] | activity change, negative = inhibition [2] | activity change, negative = inhibition [3] | activity change, negative = inhibition [4]
CC1=CCC(=C(C)C)CC1 | inactive | inactive | inactive | inactive | – | – | – | –
OC1CCC(C2CCCCC2)CC1 (stereo unspecified) | inactive | inactive | inactive | inactive | – | – | – | –
Cc1ccc(CO)cc1 | inactive | inactive | inactive | inactive | – | – | – | –
O=C(N[C@@H](c1ccccc1)[C@@H]1CCCCN1)c1cccc(C(F)(F)F)c1Cl | inactive | inactive | inactive | inactive | – | – | – | –
CCC(C)(C)C1CCC(=O)CC1 | inactive | inactive | inactive | inactive | – | – | – | –
C=CC(C)C#N (stereo unspecified) | inactive | inactive | inactive | inactive | – | – | – | –
O=C1Nc2ccc(Cl)cc2[C@@](C#CC2CC2)(C(F)(F)F)O1 | inactive | inactive | inactive | inactive | – | – | – | –
CC(C)NCCCC1(C(N)=O)c2ccccc2-c2ccccc21 | inactive | inactive | inactive | inactive | – | – | – | –
CCCCCCCCCCCCCCC1CO1 (stereo unspecified) | inactive | inactive | inactive | inactive | – | – | – | –
CC1=C2[C@H](/C=C(\C)C(=O)O)CC[C@@H](C)[C@H]2CC1 | inactive | inactive | inactive | inactive | – | – | – | –
COC(=O)/C=C(/C)N | inactive | inactive | inactive | inactive | – | – | – | –
O=C1C(O)=C(O)C(=O)C(O)=C1O | inactive | inactive | inactive | inactive | – | – | – | –
c1ccc2c(c1)ccc1c3ccccc3ccc21 | inactive | inactive | inactive | inactive | – | – | – | –
CC(=O)NC(=O)c1ccccc1O | inactive | inactive | inactive | inactive | – | – | – | –
FC1(F)C(F)(F)C(F)(F)C2(F)C(F)(F)C(F)(F)C(F)(F)C(F)(F)C2(F)C1(F)F (stereo unspecified) | inactive | inactive | inactive | inactive | – | – | – | –
CCCCC | inactive | inactive | inactive | inactive | – | – | – | –
O=C(O)c1cc(C(=O)O)c(C(=O)O)cc1C(=O)O | inactive | inactive | inactive | inactive | – | – | – | –
